This passage reports composite z-score and z-score results from PubChem BioAssay.

Activity calls are given as the source filed them.

Assay [1] can be described thus: anti-His antibody binders, primary screen, artefact control for SMM control protein annotation, biochemical, small-molecule microarray, 635 nm fluorescence (AID 1128).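 Also: score merges feature fluorescence with signal-to-noise for each printed compound spot.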 To be noted: anti-His Alexa647 antibody binding, higher = more signal.
Assay [2] deals with Human papillomavirus type 1a E7 protein (residues 1-88). The assay is described as follows: HPV1a E7 small-molecule binders, primary screen, biochemical, small-molecule microarray, residues 1-88, 635 nm (AID 1129). As to conditions: small-molecule microarray binding, fluorescence 635 nm; higher = more signal.
Assay [3] deals with Focal adhesion kinase 1 (Homo sapiens) (UniProt Q05397). The assay is described as follows: small-molecule microarray binders of FAK, primary screen, biochemical, 635/667 nm fluorescence, BSA, DTT (AID 1130).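 Also: composite of spot emission at 667 nm and signal to noise over triplicate slides.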 As to conditions: PTK2 binding, 635 nm fluorescence, higher = more signal.
Focal adhesion kinase 1 (Homo sapiens), sequence (Q05397 whole entry, looked up): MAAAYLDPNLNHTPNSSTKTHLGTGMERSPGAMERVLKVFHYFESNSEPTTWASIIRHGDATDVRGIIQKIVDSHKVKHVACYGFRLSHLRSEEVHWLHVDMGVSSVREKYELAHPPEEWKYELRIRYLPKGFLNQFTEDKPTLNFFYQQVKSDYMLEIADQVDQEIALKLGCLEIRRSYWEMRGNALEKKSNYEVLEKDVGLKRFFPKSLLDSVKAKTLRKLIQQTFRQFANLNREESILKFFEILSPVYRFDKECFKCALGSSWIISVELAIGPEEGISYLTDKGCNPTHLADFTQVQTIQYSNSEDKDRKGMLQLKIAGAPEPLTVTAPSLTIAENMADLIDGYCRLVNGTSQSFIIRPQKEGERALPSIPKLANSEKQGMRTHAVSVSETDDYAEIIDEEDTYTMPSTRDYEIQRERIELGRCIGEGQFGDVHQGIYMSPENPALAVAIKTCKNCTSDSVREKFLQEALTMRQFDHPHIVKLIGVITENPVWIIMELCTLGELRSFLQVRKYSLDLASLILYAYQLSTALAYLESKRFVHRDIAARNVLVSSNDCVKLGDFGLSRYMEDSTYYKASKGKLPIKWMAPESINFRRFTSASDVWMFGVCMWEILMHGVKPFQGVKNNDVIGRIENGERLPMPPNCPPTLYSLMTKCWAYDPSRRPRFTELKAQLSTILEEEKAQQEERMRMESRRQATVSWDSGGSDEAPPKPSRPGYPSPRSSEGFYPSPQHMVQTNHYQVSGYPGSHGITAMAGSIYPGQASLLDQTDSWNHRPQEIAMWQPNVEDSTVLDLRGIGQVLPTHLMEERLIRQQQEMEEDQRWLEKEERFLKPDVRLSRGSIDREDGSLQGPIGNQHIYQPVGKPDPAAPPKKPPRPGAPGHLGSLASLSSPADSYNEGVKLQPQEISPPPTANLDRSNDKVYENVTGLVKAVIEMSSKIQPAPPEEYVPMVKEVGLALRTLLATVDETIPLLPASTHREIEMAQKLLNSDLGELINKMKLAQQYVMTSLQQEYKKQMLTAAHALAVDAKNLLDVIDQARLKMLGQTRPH
Assay [4] concerns Fibrinogen (Alexa647-labelled). As to the kind of experiment: fibrinogen binders on compound microarrays, profiling panel, artefact control for SMM control-protein annotation, biochemical, small-molecule microarray, 635/667 nm fluorescence (AID 1131).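 Also: z-score merges 667 nm fluorescence with per-spot signal-to-noise over triplicate slides.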 To be noted: fibrinogen-A647 binding fluorescence, higher = more signal.
For assay [5], the target named is Follistatin (Homo sapiens) (UniProt P19883). As to the kind of experiment: follistatin binders on small-molecule microarrays, primary screen, biochemical, small-molecule microarray, 635/667 nm fluorescence (AID 1132). As to conditions: FST binding, 635 nm fluorescence, higher = more signal.
Follistatin (Homo sapiens), sequence (P19883 whole entry, looked up): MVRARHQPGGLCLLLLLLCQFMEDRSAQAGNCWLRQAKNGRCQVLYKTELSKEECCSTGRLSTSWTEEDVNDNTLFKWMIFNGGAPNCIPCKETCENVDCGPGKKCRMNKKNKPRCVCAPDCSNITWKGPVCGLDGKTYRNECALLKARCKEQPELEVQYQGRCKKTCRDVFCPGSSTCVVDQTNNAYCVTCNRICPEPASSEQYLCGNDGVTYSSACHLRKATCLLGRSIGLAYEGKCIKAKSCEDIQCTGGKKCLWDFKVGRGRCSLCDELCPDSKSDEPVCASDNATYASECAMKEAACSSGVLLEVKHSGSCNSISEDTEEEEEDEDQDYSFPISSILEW
In assay [6] the target is Fibroblast growth factor 2 (Homo sapiens) (UniProt P09038). As to the kind of experiment: FGF2 binders on small-molecule microarrays, primary screen, biochemical, small-molecule microarray, 635/667 nm fluorescence (AID 1133). To be noted: small-molecule microarray binding, FGF2, fluorescence 635/667; higher = more signal.
Fibroblast growth factor 2 (Homo sapiens), sequence (P09038 whole entry, looked up): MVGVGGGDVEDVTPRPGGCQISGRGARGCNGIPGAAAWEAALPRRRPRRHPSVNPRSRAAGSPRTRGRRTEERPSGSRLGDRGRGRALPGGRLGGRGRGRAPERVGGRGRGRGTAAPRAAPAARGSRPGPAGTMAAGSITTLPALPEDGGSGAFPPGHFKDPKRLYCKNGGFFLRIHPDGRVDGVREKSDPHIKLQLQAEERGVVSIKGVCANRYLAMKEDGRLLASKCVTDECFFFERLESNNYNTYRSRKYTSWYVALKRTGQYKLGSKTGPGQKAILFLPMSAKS
The nature of assay [7]: mitochondrial membrane potential change in A549 cells, profiling panel, cell-based, JC-1 fluorescence, basal, 24 h, 100 nL (AID 1138).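 Also: A549 lung adenocarcinoma cells under basal conditions with no added stimulus; test concentration not given here.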 As to conditions: higher = more signal.
A further assay relates to Lefty1. As to the kind of experiment: Lefty1 binders on small-molecule microarrays, primary screen, biochemical, small-molecule microarray, 635/667 nm fluorescence (AID 1139). As to conditions: small-molecule microarray binding, fluorescence 635/667; higher = more signal.
The test system of assay [8] is wheat germ agglutinin (Triticum aestivum), Alexa647-labelled. The assay is described as follows: wheat germ agglutinin binders on compound microarrays, profiling panel, artefact control for SMM control-protein annotation, biochemical, small-molecule microarray, 635/667 nm fluorescence (AID 1140).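 Also: score merges 667 nm feature emission with signal to noise over triplicate slides.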 To be noted: WGA-A647 binding, 635 nm fluorescence, higher = more signal.

Assay [9] concerns the target Luciferin 4-monooxygenase (Photinus pyralis) (UniProt P08659). As to the kind of experiment: firefly luciferase enzyme inhibitors, primary screen, biochemical, luminescence, purified enzyme, 2006 set (AID 1141).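 Also: cell-free assay with purified firefly luciferase at 100 ng per well in PBS; test concentration not given here.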 As to conditions: SteadyGlo luminescence, 30 min, higher = more signal, called active from +8 up or from −8 down.

Luciferin 4-monooxygenase (Photinus pyralis), sequence (P08659 whole entry, looked up): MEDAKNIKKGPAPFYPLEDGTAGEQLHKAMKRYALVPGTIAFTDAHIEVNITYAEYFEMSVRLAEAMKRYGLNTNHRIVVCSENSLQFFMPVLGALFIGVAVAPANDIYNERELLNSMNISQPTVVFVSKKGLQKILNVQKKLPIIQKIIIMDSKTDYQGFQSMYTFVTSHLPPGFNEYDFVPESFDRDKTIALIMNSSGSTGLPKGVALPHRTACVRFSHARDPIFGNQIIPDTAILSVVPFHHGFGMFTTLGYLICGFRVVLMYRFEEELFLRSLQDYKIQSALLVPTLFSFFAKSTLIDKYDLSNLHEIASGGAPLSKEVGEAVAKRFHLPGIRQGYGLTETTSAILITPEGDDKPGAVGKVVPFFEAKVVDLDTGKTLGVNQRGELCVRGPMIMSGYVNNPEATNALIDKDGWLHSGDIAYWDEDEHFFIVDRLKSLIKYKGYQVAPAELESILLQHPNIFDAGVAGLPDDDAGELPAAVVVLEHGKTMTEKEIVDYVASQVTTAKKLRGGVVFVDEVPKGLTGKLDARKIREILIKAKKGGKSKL

For `O=C1c2ccccc2[C@@]2(Cc3ccccc3N(Cc3ccccc3)C2=O)[C@H](c2ccc(CO)cc2)N1Cc1ccccc1Cl`, the composite z-score in assay [1] is -0.743; in assay [2], -1.14; in [3], -0.0858; in assay [4], -1.2; in assay [5] it was -0.465; in assay [6] it was -0.395. For the same compound, the results for the composite z-score (in the assay on Lefty1; in assay [8]) were -0.0772 and -0.45, respectively. The z-score was -0.00887 in assay [7] and 1.3 (inactive) in assay [9].
Regarding `CCCC#C[Si](O[C@H](CC)c1cn(Cc2ccccc2)nn1)(C(C)C)C(C)C`, the composite z-score in [1] was 0.738; in [2] it was 0.209; in [3], 0.0116; in assay [4] it was 0.903; in assay [5], 1.01; in [6] it was 0.525. In addition, the composite z-score stood at 0.828 with Lefty1 and 0.143 in [8]. The z-score in assay [7] is -0.0817; in [9], -0.403 (inactive).
Consider `COC(=O)[C@@]1(Cc2ccccc2)N=C(c2ccc(OCCCO)cc2)O[C@H]1c1ccccc1CN=[N+]=[N-]`, for which the composite z-score is 1.91 in assay [1]; 0.997 in assay [2]; 0.291 in assay [3]; 0.447 in assay [4]; 1.33 in assay [5]; 1.02 in [6]. Besides, the composite z-score in the assay on Lefty1 is 0.434; in assay [8], 0.0777. For the same compound, the values for the z-score in [7] and in assay [9] were -1.07 and -2.05 (inactive), respectively.
For the compound `COC(=O)[C@@]1(Cc2ccc(OC)cc2)[C@H]2c3cc(C(=O)N4CCCC4)n(CCn4cc([N+](=O)[O-])nc4C)c3C[C@H]2CN1C(=O)c1ccccc1`, the composite z-score was 3.4 in [1]; 1.2 in assay [2]; 1.07 in [3]; 1 in [4]; 0.116 in assay [5]; -0.322 in assay [6]. The composite z-score with Lefty1 was -0.19; in assay [8] it was 0.907. Also, the figures for the z-score in assay [7] and in assay [9] were 1.33 and 1.22 (inactive), respectively.
On to `CCCC[C@H]1C[C@@H]1[C@@H]1N(C(C)=O)[C@H](c2cccc(OC)c2)CC12CC2`, for which the composite z-score in assay [1] is -0.101; in [2] it was 0.173; in [3], 0.17; in assay [4] it was 0.832; in [5], -0.631; in assay [6], -0.532. Further, the composite z-score in the assay on Lefty1 is -0.613; in assay [8] it was 0.133. Further, the z-score in [7] was 0.605; in [9], 2.15 (inactive).
Consider `CCCC=C(CCC)[C@@H](NC(=O)OCC(C)C)c1ccc(C(=O)OC)cc1`, for which the composite z-score was 0.403 in assay [1]; 0.717 in assay [2]; 1.16 in assay [3]; 0.441 in assay [4]; -0.133 in [5]; 0.462 in [6]. In addition, the composite z-score with Lefty1 was 0.704; in assay [8], 0.0477. In addition, the z-score in assay [7] is 0.744; in assay [9], 2.34 (inactive).
Consider `C=CCC(OC(C)=O)[C@@H]1[C@@H](N(Cc2cc3ccccc3o2)C(=O)Cc2ccc(OC)cc2)c2cc(OCCCO)ccc2N1C(=O)c1ccc2ccccc2n1` (stereo not given in full), for which the composite z-score in [1] was 0.264; in [2] it was -0.314; in assay [3], 0.138; in assay [4], 0.301; in assay [5], 0.654; in assay [6] it was 0.0376. For the same compound, the composite z-score was 0.0249 in the assay with Lefty1 and -0.0063 in [8]. For the same compound, the z-score in assay [7] was -0.194; in assay [9], -0.219 (inactive).
As to `CC(C)=CCCC(C)=CC(O)C1C=CC2C(=O)NC(=O)C2N1Nc1ccccn1` (stereo not given), the composite z-score in [1] is 1.97; in assay [2], 1.08; in assay [3], -0.097; in assay [4] it was 0.868; in assay [5] it was 1.39; in assay [6], 1.7. Also, the composite z-score came to 1.54 in the assay with Lefty1 and 0.73 in [8]. The z-score in assay [7] was 0.966; in assay [9] it was -1.17 (inactive).
Turning to `COCCOC(=O)N1C(=O)[C@@]2(c3cc(C#CCC(C(=O)OC)C(=O)OC)ccc31)[C@H](C(N)=O)[C@H]1C(=O)O[C@H](c3ccccc3)[C@H](c3ccccc3)N1[C@@H]2c1ccc(O)cc1`, the composite z-score in assay [1] worked out at 2.22; in [2], 1.23; in [3], 0.601; in [4], 0.92; in assay [5], 1.33; in assay [6], 0.468. The composite z-score in the assay on Lefty1 was 1; in assay [8], 1.06. The z-score in [7] was -2.31; in [9], -0.878 (inactive).
For `CC(C)NC(=O)[C@@H]1c2ccccc2C(=O)N(Cc2ccc(OC(F)(F)F)cc2)[C@H]1c1ccc(CO)cc1`, the composite z-score in assay [1] was 0.7; in [2], 1.18; in [3], 0.344; in [4] it was 0.529; in assay [5], 1.34; in assay [6], 1.22. The composite z-score in the assay on Lefty1 was 0.868; in assay [8] it was 0.45. For the same compound, the z-score is 0.107 in assay [7] and 0.441 (inactive) in assay [9].
`O=C1O[C@H](c2ccccc2)[C@H](c2ccccc2)N2[C@H]1[C@@H](C(=O)O)[C@]1(C(=O)Nc3ccc(C#CCCO)cc31)[C@H]2c1ccc(OCCO)cc1`: the composite z-score in [1] was 2.27; in assay [2], 1.22; in assay [3] it was 0.146; in assay [4], 0.974; in assay [5], 1.22; in assay [6] it was 1.16. Moreover, the figures for the composite z-score (in the assay with Lefty1; in assay [8]) were 0.0897 and 1.17, respectively. Moreover, the z-score in [7] was 0.747; in [9], -3.11 (inactive).
`O=C1OCCC=C[C@H]2OC34C=CCN(c5ccc6ccccc6c5)C(=O)[C@H]3N(CCO)C(=O)[C@@H]4C12` (stereo not given in full): the composite z-score in assay [1] was -0.75; in assay [2] it was -0.803; in assay [3], -0.101; in [4] it was -0.318; in [5], -0.129; in [6] it was -0.909. Also, the results for the composite z-score (in the assay with Lefty1; in [8]) were -0.472 and -0.117, respectively. Further, the z-score was -0.522 in [7] and -0.207 (inactive) in [9].
For `COC(=O)[C@@]1(Cc2ccc(OC)cc2)[C@H]2c3cc(C(=O)N4CCCC4)n(Cc4ccc(C(F)(F)F)nc4)c3C[C@H]2CN1C(=O)c1ccccc1`, the composite z-score in assay [1] is 1.4; in [2] it was 1.22; in assay [3] it was 1.14; in [4], 0.683; in assay [5] it was 0.0995; in [6], -0.342. The composite z-score turned out to be 0.087 in the assay with Lefty1 and 0.902 in [8]. Further, the z-score in [7] was 0.939; in assay [9] it was -7.63 (inactive).
